In PubChem BioAssay AID602156 (GNF / Scripps Winzeler lab, 2011) one finds outcome data, which are given here for 62 molecules.

In all, about 5,700 compounds went through this assay and about 280 (4.9%) were called active. How the calls were made is not given here. The list is a sample of the results.

This experiment in a line: Plasmodium liver-stage growth inhibition, dose response, imaging, Malaria Box, P. yoelii, HepG2-A16-CD81EGFP (AID 602156). As to conditions: P. yoelii liver stage in HepG2-A16-CD81EGFP.
With `CC(C)(C)CC(=O)NCCCCNc1ccnc2cc(Cl)ccc12`, the molecule was classed as inactive.

In the case of `O=C(Nc1ccc(-c2nc3ccccc3[nH]2)cc1)c1cccc(C(=O)Nc2ccc(-c3nc4ccccc4[nH]3)cc2)n1`, the molecule was called inactive. In the case of `O=C(Nc1ccc(-c2nc3ccccc3[nH]2)cc1)c1ccc(-c2cccc([N+](=O)[O-])c2)o1`, the molecule was classed as inactive. The value for `CCc1ccccc1N(CC(=O)NC1CCCCC1)C(=O)CCC(=O)Nc1ccccn1` was “inactive”.

With `Oc1ccc(-c2ccccc2)cc1CNC1CCCCC1`, the molecule was called inactive. The value for `CCOC(=O)c1c(C)[nH]c(C)c1S(=O)(=O)N1CCCC(C(=O)N2CCN(c3cccc(C)c3C)CC2)C1` (configuration not stated) was “inactive”. Turning to `CC1CN(C(=O)C(Cc2c[nH]c3ccccc23)NC(=O)CCl)CCN1C(=O)Nc1ccccc1` (configuration not stated), the molecule was called inactive. Regarding `Cc1ccc(C=Cc2ccc3ccccc3[n+]2C)cc1`, the result was inactive. The value for `COc1ccc(-c2c[n+](CC(=O)c3ccccc3)c3n2CCC3)cc1` was “inactive”; that for `COc1ccc(OC)c(-c2ccc(O)c(CNCC(C)c3ccccc3)c2)c1` (configuration not stated) was “inactive”; that for `COc1cccc2cc(C(=O)Nc3cccc(C(F)(F)F)c3)c(=O)oc12` was “inactive”. In the case of `Fc1cc(F)c(C2SCCN2C(=S)Nc2cccc(C(F)(F)F)c2)c(F)c1` (configuration not stated), the molecule was classed as inactive.

For the molecule `CC(C)(C)CC(C)(C)Nc1c(-c2ccccc2OC(=O)c2cccc(Br)c2)nc2ccccn12`, the result was inactive. Take `COc1ccccc1C=CC1=NC(=Cc2ccc(SC)cc2)C(=O)O1`: the molecule was classed as inactive.

Take `O=C(Cn1cc([N+](=O)[O-])nc1[N+](=O)[O-])N1CCN(c2ccc(F)cc2)CC1`: the outcome was inactive. The value for `CCOc1ccc(C=C2SC(=Nc3ccccc3)NC2=O)cc1OC` was “inactive”. The entry for `CCOC(=O)C1CCN(C(=O)CN2C(=O)c3ccccc3C2c2c[nH]c3ccccc23)CC1` (configuration not stated) is “inactive”; for `N#CC(=Cn1cc(Cc2ccc(Cl)cc2Cl)c2ccccc21)c1nn(CCO)c(N)c1C#N` it is “inactive”. The entry for `Cc1nnc2sc(SCc3ccc([N+](=O)[O-])cc3)nn2c1=O` is “inactive”; for `CC1CCN(S(=O)(=O)c2ccc(C(=O)NCc3ccco3)cc2)CC1` it is “inactive”.

As to `CCN1CCCC1CNc1ncnc2c1[nH]c1ccc(C)cc12` (configuration not stated), the call was inactive. Consider `c1ccc(CCCNc2ccnc3cc4ccccc4cc23)cc1`, for which the outcome was inactive. The entry for `COCCn1c(SCC(=O)c2ccc(C)cc2C)nnc1-c1ccco1` is “inactive”; for `CCN(CC)CCNc1ncnc2c1[nH]c1ccc(Br)cc12` it is “inactive”.

As for `CC(C)CNC(=O)c1cnc(NCCCN2CCCC2)nc1NCC1CCCCC1`, the result was inactive.

With `CC[n+]1c(/C=C2\Sc3oc4ccccc4c3N2C)ccc2cc(C)ccc21`, the outcome was inactive. As to `c1ccc(Nc2nc(NCC3CCCO3)c3ccccc3n2)cc1` (configuration not stated), the outcome was inactive. Regarding `COc1ccccc1N1C(=N)SC(=Cc2ccc(OCc3ccccc3F)cc2)C1=O`, the molecule was classed as inactive.

For the molecule `CC[N+](CC)=c1scc(-c2ccc([N+](=O)[O-])cc2)s1`, the molecule was classed as inactive.

For `COc1cc(C(=O)NCCc2cc3ccccc3[nH]2)ccc1OC1CCN(CC(c2ccccc2)c2ccccc2)CC1`, the result was inactive. The entry for `O=C(NCCCCCCCCCCNC(=O)Nc1ccc(C2=NCCCN2)cc1)Nc1ccc(C2=NCCCN2)cc1` is “inactive”; for `COc1ccc(-c2csc3nc(COc4cccc(C)c4)nn23)c(O)c1` it is “inactive”. The entry for `CCCCN(C)C(=O)CSc1nc(NCc2ccccc2)c2ccccc2n1` is “inactive”; for `Cc1ccc(N=C2SC(=Cc3c(Cl)cccc3Cl)C(=O)N2c2ccc(C)c(C)c2)cc1C` it is “inactive”; for `CCCCCCC(=O)Oc1ccccc1-c1nc2ccccn2c1NC(C)(C)CC(C)(C)C` it is “inactive”. The value for `CN(CCCNc1ccnc2cc(Cl)ccc12)C(=O)c1ccc(Cl)c(Cl)c1` was “inactive”; that for `Cc1c(Cl)cccc1NC(=O)C1C(C(=O)O)C2C=CC1C21CC1` (configuration not stated) was “inactive”; that for `CCCCCN(C(=O)c1ccc(Br)cc1)C(CC)c1nc2ccccc2c(=O)n1-c1ccccc1OC` (configuration not stated) was “inactive”.

For the molecule `CCCCCCN(C(=O)c1ccccc1)C(CC)c1nc2ccccc2c(=O)n1-c1ccccc1OC` (configuration not stated), the molecule was classed as inactive. Take `O=c1c2c(nc3cc(-c4ccc(Cl)cc4)[nH]n13)CCCC2`: the outcome was inactive. The value for `O=c1c2c(nc3cc(-c4ccc(-c5ccccc5)cc4)[nH]n13)CCCC2` was “inactive”; that for `Cc1cccc(OCC(=O)Nc2cccc(NC(=O)COc3cccc(C)c3)n2)c1` was “inactive”; that for `CCc1ccc(C(C)=NNc2nc(-c3ccccc3)cc(=O)[nH]2)cc1` was “inactive”. The entry for `Cc1cccc(NS(=O)(=O)c2ccc3[nH]c(=O)ccc3c2)c1C` is “inactive”; for `COc1cc(/C=C(\C#N)c2nc3ccccc3[nH]2)ccc1OCc1ccc(C)cc1` it is “inactive”; for `Clc1ccc(Nc2nc(Nc3ccc(Cl)cc3)c3ccccc3n2)cc1` it is “inactive”.

With `CCc1ccc(-n2c(C(CC)N(CCc3ccccc3)C(=O)c3cc(OC)cc(OC)c3)nc3ccccc3c2=O)cc1` (configuration not stated), the molecule was classed as inactive. As for `CCCCCCN(C(=O)COCc1ccccc1)C(C)c1nc2ccccc2c(=O)n1-c1cccc(Cl)c1C` (configuration not stated), the molecule was classed as inactive. `Cc1ccc2c(c1)c(-c1ccccc1)c(-c1ccccc1)n2CC(O)CN1CCN(Cc2ccccc2)CC1` (configuration not stated): the molecule was classed as inactive. As to `CC1CC(C)CN(c2ccc([N+](=O)[O-])cc2-c2nn[nH]n2)C1` (configuration not stated), the result was inactive.

On to `COc1ccc(C=NNc2nc3ccc(Cl)cc3[nH]2)cc1OC`, for which the molecule was classed as inactive. Turning to `COc1ccc(C=C2SC(=N)N(c3ccc4c(c3)OCO4)C2=O)cc1OC`, the molecule was classed as inactive. Consider `COc1ccc(C(OCC(=O)N2CCN(Cc3ccccc3)CC2)c2ccccc2)cn1` (configuration not stated), for which the result was inactive. The value for `O=C(Nc1ccc(C2=NCCN2)c(Cl)c1)c1cccc(C(=O)Nc2ccc(C3=NCCN3)c(Cl)c2)c1` was “inactive”; that for `CC1CC(C)CN(S(=O)(=O)c2ccc(C(=O)Nc3ccc(-c4nc5ccccc5o4)cc3)cc2)C1` (configuration not stated) was “inactive”; that for `Cc1ccc2cc3c(N)c4cccc(C)c4nc3nc2c1` was “inactive”. Regarding `CCOc1ccc(Nc2[nH]c(=O)sc2C2=c3cc(Br)ccc3=NC2=O)cc1`, the outcome was inactive. The value for `Cc1ccc(O)c(NC(=O)c2cnn3c(C(F)(F)F)cc(-c4ccc(F)cc4)nc23)c1` was “inactive”.

On to `O=C(C=Cc1cccnc1)C12CC3CC(CC(C3)C1)C2`, for which the molecule was called inactive.

As to `O=C1NN(c2ccccc2)C(=O)C1=C1C(=O)N(Cc2cccc3ccccc23)c2ccccc21`, the outcome was inactive.

For `Cc1cc2ncn(N=Cc3cccnc3)c2cc1C`, the result was inactive.

For `CCOC(=O)c1c(C)n(-c2ccccc2)c2ccc(OC(=O)c3ccccc3NC(=O)CC)cc12`, the outcome was inactive.
